AC50 and outcome data for 34 compounds are collected here from PubChem BioAssay (EPA / NIEHS).

Inconclusive results are not listed. Activity calls are given as the source filed them. How the source made its calls: active means hit-call score of the fitted dose curve at least 0.9, where 1 is the maximum; inconclusive means response in the unintended direction; inactive means score below 0.9.

Chain of Luciferin 4-monooxygenase (Photinus pyralis) (P08659 whole entry, looked up): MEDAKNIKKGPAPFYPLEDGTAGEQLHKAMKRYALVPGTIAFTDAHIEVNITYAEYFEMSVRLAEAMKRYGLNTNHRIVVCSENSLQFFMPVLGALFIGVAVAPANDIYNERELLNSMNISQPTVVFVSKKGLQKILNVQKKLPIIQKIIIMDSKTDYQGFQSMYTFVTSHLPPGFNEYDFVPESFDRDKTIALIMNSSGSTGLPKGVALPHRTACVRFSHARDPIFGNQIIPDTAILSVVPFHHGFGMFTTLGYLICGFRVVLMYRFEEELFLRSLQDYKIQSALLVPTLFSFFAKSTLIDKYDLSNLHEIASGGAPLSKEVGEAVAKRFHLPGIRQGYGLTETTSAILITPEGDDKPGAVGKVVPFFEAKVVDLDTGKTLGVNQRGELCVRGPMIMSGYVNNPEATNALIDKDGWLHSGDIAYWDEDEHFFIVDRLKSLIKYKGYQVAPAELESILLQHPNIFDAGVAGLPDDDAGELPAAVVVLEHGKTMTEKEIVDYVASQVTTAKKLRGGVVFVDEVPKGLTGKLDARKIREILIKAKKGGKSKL

System in one assay: not listed separately
Put plainly: Tanguay_ZF_120hpf_ActivityScore_legacy: (Legacy) Oregon State University Tanguay Lab 120 Hour Post-fertilization zebrafish Assay Score for Activity (AID 2283742).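 On AC50: dechorionated Tropical 5D wild-type zebrafish embryos held singly per well; static exposure from 6 hpf until 120 hpf at 28 °C.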 Summed up:
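Dechorionated Tropical 5D embryos, one per well from 6 hpf, statically exposed to 120 hpf at 28 °C in 0.64% DMSO. Mortality and malformations scored binary by brightfield microscopy; activity score combines 18 endpoints, fitted positively versus DMSO.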
Consider `CCCCCCCC1CCC(=O)O1` (centres undefined), for which the AC50 (as a rule, the concentration at which the activity in the assay is half-maximal) is 43.7 µM (active).
For `O=C1CN(N=Cc2ccc([N+](=O)[O-])o2)C(=O)N1`, the compound was called inactive.
Still for that read-out and setting: under `NNC(=O)c1ccncc1` stands “inactive”.
On to `c1ccc(C(O[C@@H]2CCCN(CCc3ccc4c(c3)OCO4)C2)c2ccccc2)cc1`, for which the AC50 was 36.3 µM (active).
As to `COS(C)(=O)=O`, the outcome was inactive.
As to `O=C(O)c1cccc(C[C@@H]2COc3ccc(OCc4nc5cc(F)ccc5s4)cc3[C@@H]2O)c1`, the concentration at half-maximal activity (AC50) is 37.3 µM (active).
`CCn1nc(C)c2c1C(=O)NCC(c1ccc(O)cc1)=N2`: the outcome was inactive.
With `CCCCCCCCCCCCCCCCOS(=O)(=O)O`, the compound was classed as inactive.
Still for that read-out and setting: under `O=C(NO)C1(NS(=O)(=O)c2ccc(Oc3ccc(F)cc3)cc2)CCOCC1` stands “inactive”; under `Cc1ncc([C@@H](CCCCCCc2ccc3c(n2)NCCC3)CC(=O)O)cn1`, “inactive”; under `CCc1ccc(O)c(C(C)(C)C)c1`, “inactive”.
Same read-out and setting: under `CC(C)C(=O)Nc1ccc([N+](=O)[O-])c(C(F)(F)F)c1` stands “inactive”.
Still for that read-out and setting: next, `Cc1nc(-c2ccccn2)ncc1C(=O)Nn1cc(C)c2cc(F)ccc21`: “inactive”; `CCCCN1C(=O)[C@@H]([C@H](O)C2CCCCC2)NC(=O)C12CCN(Cc1ccc(Oc3ccc(C(=O)O)cc3)cc1)CC2`: “inactive”.
As to `O=c1[nH]cnc2c1ncn2[C@H]1CC[C@@H](CO)O1`, the compound was classed as inactive.
For the compound `Cc1ccc(S(=O)(=O)NC(=O)NN2CCCCCC2)cc1`, the compound was called inactive.
On the same count and under the same terms, under `CCCCOC(=O)c1ccccc1` stands “inactive”; under `NC(=O)N(O)[C@@H]1COc2cc(OCc3ccccc3)ccc21`, “inactive”; under `CCCC(CCC)C(=O)O`, “inactive”.
With `COc1cc(C(C)C)c2c(c1)S(=O)(=O)N(COc1cc(=O)n3cccc(OCCN4CCCCC4)c3n1)C2=O`, the AC50 was 7.72 µM (active).
Same read-out and setting: next, `CCN(CC)C(=S)SSC(=S)N(CC)CC`: 0.831 µM (active); `COc1cc2c(c(OC)c1OC)-c1ccc(OC)c(=O)cc1[C@@H](NC(C)=O)CC2`: 36.4 µM (active).
With `CC[C@H](C)C(=O)O[C@H]1C[C@H](O)C=C2C=C[C@H](C)[C@H](CC[C@@H](O)C[C@@H](O)CC(=O)O)[C@H]21`, the result was inactive.
Still for that read-out and setting: under `CC(C)c1nnc2ccc(-c3ocnc3-c3cc(F)ccc3F)cn12` stands “inactive”.
On the same count and under the same terms, next, `C=CCc1cc(S(=O)(=O)c2ccc(O)c(CC=C)c2)ccc1O`: “inactive”.
For the compound `c1ccc2cc3ccccc3cc2c1`, the outcome was inactive.
Take `OCc1ccccc1`: the call was inactive.
On the same count and under the same terms, next, `CCCCC(CC)C(=O)OCCOCCOCCOC(=O)C(CC)CCCC` (centres undefined): “inactive”.
`Nc1ccn([C@@H]2O[C@H](CO)[C@@H](O)[C@@H]2O)c(=O)n1`: the result was inactive.
`OCC(CO)(CO)CO`: the outcome was inactive.
Turning to `C[C@@H](Oc1ccc(CNC(=O)c2cccnc2Oc2ccc3c(c2)OCO3)c(F)c1)C(=O)O`, the result was inactive.
`CCCc1ccccc1`: the call was inactive.

System in the next assay: not listed separately
Description: ArunA_NOG_NucleusCount: ArunA Biomedical's Neurite Outgrowth (NOG) Assay for Nucleus Count (AID 2283756). The gist of the method: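 Human H9-derived differentiated neurons were exposed for 48 h right after seeding. Hoechst-stained nuclei gated by size and intensity were counted by automated high-content imaging as viable neurons. Loss of signal vs DMSO.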
On to `CCCC(CCC)C(=O)O`, for which the AC50 is 82.6 µM (active).
On the same count and under the same terms, next, `CCN(CC)C(=S)SSC(=S)N(CC)CC`: 18.4 µM (active).
Regarding `Cn1cc[nH]c1=S`, the AC50 is 5.5 µM (active).

System in another assay: not listed separately
Put plainly: ArunA_NOG_NeuriteLength: ArunA Biomedical's Neurite Outgrowth (NOG) Assay for Neurite Length (AID 2283757). The gist of the method: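 Differentiated human H9-derived neurons were exposed for 48 h from seeding, then stained with Hoechst and βIII-tubulin. Automated high-content imaging gave total neurite length per valid neuron, counting processes >10 um. Loss of signal was scored versus DMSO.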
In the case of `CCCC(CCC)C(=O)O`, the AC50 is 77.4 µM (active).
In the case of `CCN(CC)C(=S)SSC(=S)N(CC)CC`, the AC50 is 15.5 µM (active).
Still for that read-out and setting: next, `Cn1cc[nH]c1=S`: 6.43 µM (active).

System in a further assay: not listed separately
Description: ArunA_NOG_NeuritesPerNeuron: ArunA Biomedical's Neurite Outgrowth (NOG) Assay for Neurites Per Neuron (AID 2283758). Summed up: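 Differentiated human H9-derived neurons exposed to chemicals for 48 h from seeding, then stained with Hoechst and βIII-tubulin/DyLight 488. Automated imaging counted neurites (processes >10 um) per valid neuron; loss of signal versus DMSO scored.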
`CCCC(CCC)C(=O)O`: the AC50 was 91.1 µM (active).
As for `CCN(CC)C(=S)SSC(=S)N(CC)CC`, the AC50 is 14.5 µM (active).
Same read-out and setting: next, `Cn1cc[nH]c1=S`: 5.75 µM (active).

The target of the next assay is Luciferin 4-monooxygenase (Photinus pyralis) (UniProt P08659). Put plainly: CCTE_Simmons_QuantiLum_inhib_2: CCTE's Firefly Luciferase Inhibition Assay, Simmons Lab (AID 2283767).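 On AC50: potency for inhibitors that lower luciferase luminescence relative to DMSO.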 Summed up:
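Counter-screen for nonspecific enzyme inhibition: purified firefly luciferase incubated 30 min at 37C with chemicals up to 87.5 uM final, then luminescence measured after luciferin/dATP injection; activity fitted against DMSO baseline.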
As for `NNC(=O)c1ccncc1`, the compound was called inactive.
Take `COS(C)(=O)=O`: the compound was classed as inactive.
As to `CCn1nc(C)c2c1C(=O)NCC(c1ccc(O)cc1)=N2`, the AC50 was 15.8 µM (active).
For the compound `CCCCCCCCCCCCCCCCOS(=O)(=O)O`, the outcome was inactive.
Still for that read-out and setting: under `Cc1cccc(O)c1C` stands “inactive”.
Take `O=C(NO)C1(NS(=O)(=O)c2ccc(Oc3ccc(F)cc3)cc2)CCOCC1`: the call was inactive.
Same read-out and setting: under `CCc1ccc(O)c(C(C)(C)C)c1` stands “inactive”; under `Cc1ccc(S(=O)(=O)NC(=O)NN2CCCCCC2)cc1`, “inactive”.
As for `NC(=O)N(O)[C@@H]1COc2cc(OCc3ccccc3)ccc21`, the AC50 is 2.1 µM (active).
With `C=CCc1cc(S(=O)(=O)c2ccc(O)c(CC=C)c2)ccc1O`, the outcome was inactive.
Still for that read-out and setting: under `c1ccc2cc3ccccc3cc2c1` stands “inactive”; under `Cn1cc[nH]c1=S`, “inactive”; under `C[C@@H](Oc1ccc(CNC(=O)c2cccnc2Oc2ccc3c(c2)OCO3)c(F)c1)C(=O)O`, “inactive”.
